# E coli growth-1 – E. coli growth inhibition; Escherichia coli growth, OD600, 23 h; active compounds read low; OD600 absorbance (no concentration beside the values); hit rate 0.21% among 330,000;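 active = OD600 absorbance below the run mean of sample wells minus 3.6 SD, in any replicate, cut at about 0.56 in these data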
# AddAB inh – less growth of phage-infected E. coli with AddAB. E. coli expressing H. pylori AddAB, absorbance growth. AID 435030. inhibition, % at 11.9 µM. hit rate 0.29% among 330,000; in the data active = inhibition above about 12%;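 note: 0% = vehicle wells of infected cells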
# E coli growth-2 – counter-screen for AddAB inhibitors: E. coli growth inhibition; inhibition, % at 11.9 µM; E. coli V3065 growth, OD600 absorbance, 18 h; AID 449728; hit rate 0.27% among 330,000;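 active = inhibition above the campaign's mean inhibition across all tested compounds plus 3 SD, cut at about 9.9% in these data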;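 note: uninfected addAB+ strain grown without phage in ampicillin broth; 0% = DMSO wells and 100% = ciprofloxacin 0.95 µg/ml wells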
# phage Ecoli inh – E. coli growth loss with phage present; growth absorbance; inhibition, % at 11.9 µM; hit rate 0.26% among 360,000; AID 651602; in the data active = inhibition above about 11%
# Tat transport – blocks Tat-dependent protein export in E. coli | AID 488895 | hit rate 0.036% among 340,000 | E. coli MC4100 TorA-mCherry Tat export, fluorescence | inhibition, % at 10 µM;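 active = mean replicate inhibition at least 50% and at least half of replicates individually reaching 50%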;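 note: exported cargo escapes ClpAP degradation while cytoplasmic cargo is degraded and loses fluorescence; 0% = median of neutral control wells and 100% = median of NaSCN control wells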
# Active calls of the source: *; · = no result shown. A selection: hits, their analogues and other compounds. The true share with any hit is near 0.5%.
SMILES,E coli growth-1,AddAB inh,E coli growth-2,phage Ecoli inh,Tat transport
O=[N+]([O-])c1ccc(C=NNC(=S)Nc2ccccc2F)o1,0.67,·,·,·,·
NC(=O)c1cc(C(=O)c2ccc(Cl)cc2Cl)c[nH]1,0.5*,3,1,2,-13
COc1ccccc1OCC(=O)NN=CC=Cc1ccc([N+](=O)[O-])o1,0.36*,·,·,·,·
CN(C)CC(Cl)=C(Cl)c1ccccc1,0.63,·,·,·,·
O=c1c2cc(Br)ccc2nc(-c2ccc(Cl)cc2)n1O,0.57,-3,-5,-6,-5
CCN(CC)c1ccc(C(=C2C=CC(=[N+](CC)CC)C=C2)c2ccc(N(CC)CC)cc2)cc1,0.89,·,·,-1,51*
COc1ccc(NC(=O)CSc2nnc3ccc(-c4ccccn4)nn23)cc1,0.69,1,-2,5,-7
O=C(N/N=C/c1ccccc1)c1ccc2c(c1)OCO2,·,5,1,2,5
CC(C)(C)C(=O)NC(=S)Nc1ccc(S(=O)(=O)Nc2nccs2)cc1,0.65,3,-1,5,-2
O=C(CCC(=O)Nc1ccc(Cl)cc1Cl)NN=Cc1ccc([N+](=O)[O-])o1,0.41*,·,·,·,·
CCn1cc(C(=O)OCC(=O)NCc2ccccc2Cl)c(=O)c2ccc(C)nc21,0.51*,0,3,1,0
CCOC(=O)N1CCN(C(=O)c2cc3c(s2)-c2ccccc2OC3)CC1,0.7,0,2,4,3
CCOc1cc(C=C2SC(=S)NC2=O)ccc1OC(=O)c1ccco1,0.71,·,·,·,·
CCCCNC(=S)Nc1ccc(Cl)cc1,0.65,3,2,3,-3
Oc1c(Cl)cc(Cl)cc1CNc1nc2ccccc2[nH]1,0.42*,3,3,5,-17
NC(C(=O)NC1C(=O)N2C(C(=O)O)=C(Cl)CSC12)c1ccccc1 (configuration not stated),0.06*,·,·,·,·
O=C(/C=C/c1ccccc1)NC(=S)NNC(=O)c1cnccn1,·,11,11*,9,2
O=C(CSc1cccc[n+]1[O-])c1cc(Cl)ccc1Cl,0.12*,5,-1,0,1
CC(CN1C2=NCC(C)N2CC1Cc1ccc(O)cc1)NC(=O)CCC1CCCCC1 (configuration not stated),0.71,·,·,·,·
CCCCCCCCCCCCCCCCn1cc[n+](CC(C)=O)c1,0.064*,·,·,·,32
O=C(CC1CC=CCCC(Cc2ccc(F)cc2)C(=O)OCC2CCCN2C1=O)NC(CO)Cc1ccccc1 (configuration not stated),0.66,·,·,·,·
CC(=O)c1ccc(NC(=O)c2ccc(NC(=O)c3ccco3)cc2)cc1,0.69,3,2,·,3
CCOC(=O)N1CCC(N2C(=O)c3ccccc3C2Nc2cc(C(=O)OC)cc(C(=O)OC)c2)CC1 (configuration not stated),0.77,3,1,100*,4
C=C(C)C(=O)N1CC2(CC(c3cccc(NC(=O)CC)c3)=NO2)CC1C(N)=O (configuration not stated),0.65,·,·,·,·
CC(=O)N1N=C(c2ccccc2)OC1c1ccc([N+](=O)[O-])s1 (configuration not stated),0.51*,-2,1,·,-2
SMILES,E coli growth-1,AddAB inh,E coli growth-2,phage Ecoli inh,Tat transport
COc1cc(C)c(Cc2cnc(N)nc2N)cc1OC,·,100*,101*,·,·
Cc1cc(Cl)ccc1NNC(=O)c1cccs1,0.64,5,3,6,-15
O=C(Nc1ccc([N+](=O)[O-])cc1)Nc1ccc(Cl)cc1F,0.65,7,9.8*,11,-3
C=C(CCC(O)C(C)(C)O)C1CC[C@]2(C)C1CCC1[C@@]3(C)CCC(=O)C(C)(C)C3CC[C@]12C (some centres not stated),0.65,·,·,·,·
COc1ccc2cc(C(=O)C3CCCN(C(=O)Cc4c(C)noc4C)C3)ccc2c1 (configuration not stated),0.54*,1,-2,-2,-2
COc1ccccc1NC(=O)CN(Cc1ccco1)C(=O)c1cc2ccccc2o1,0.54*,2,-3,·,3
CCOC1OC(C(=O)NCc2nc3ccccc3[nH]2)=CC(c2ccccc2)C1CCCO (configuration not stated),0.69,·,·,·,·
N#CC1=C(N)OC2=C(CN(Cc3ccccc3)CC2=Cc2cccnc2)C1c1cccnc1 (configuration not stated),0.75,·,·,·,·
C/C(C=NNc1nc2ccccc2[nH]1)=C\c1ccccc1,0.51*,·,·,·,·
CNCC(CC1CCCCC1)NCC(Cc1ccccc1)NCCC12CC3CC(CC(C3)C1)C2 (configuration not stated),0.06*,·,·,·,·
COCc1cc(C=NNC(=O)Cc2ccc(Cl)cc2)ccc1OC,0.25*,·,·,·,·
CCN1CCN(C(=O)NC(C(=O)NC2C(=O)N3C(C(=O)O)=C(CSc4nnnn4C)CSC23)c2ccc(O)cc2)C(=O)C1=O (configuration not stated),0.061*,·,·,·,·
CCn1cc(SCC(=O)NCc2ccc3c(c2)OCO3)c2ccccc21,0.7,-1,1,3,-18
COc1cccc(NC(=O)c2ccc3c(c2)N(C)CCS3)c1,0.63,2,-1,2,-1
CO[C@H]1C=CO[C@@]2(C)Oc3c(C)c(O)c4c(O)c(c5c(c4c3C2=O)NC2(CCN(CC(C)C)CC2)N=5)=NC(=O)C(C)=CC=C[C@H](C)[C@H](O)[C@@H](C)[C@@H](O)[C@@H](C)[C@H](OC(C)=O)[C@@H]1C,·,100*,102*,·,·
NC(=S)N/N=C/c1c(O)ccc2ccccc12,·,2,2,1,-4
CC1c2cccc(O)c2C(O)=C2C(=O)[C@]3(O)C(O)=C(C(N)=O)C(=O)C(N(C)C)C3C(O)C21 (some centres not stated),0.065*,·,·,·,·
CC[C@@]12C(=O)N(c3cccc(F)c3)C(=O)N1C(c1cccc(C)c1)C1C(=O)N(Cc3ccccc3)C(=O)C12 (some centres not stated),0.68,·,·,·,·
CN(CC1CCOCC1)C(=O)CC1C(=O)NCCN1CC=Cc1ccccc1 (configuration not stated),0.74,·,·,·,·
Nc1ccc2oc(-c3cccc(Br)c3)nc2c1,0.69,-1,-1,·,-2
CCc1ncc(C)nc1CC,0.77,5,-2,1,55*
CCOC(=O)C1C2COc3cc(OC)ccc3C2N2C(=O)CN(C)C(=O)[C@@]12C (some centres not stated),0.69,·,·,·,·
COc1ccc(NC(=S)N2CCN(CC=Cc3ccccc3)CC2)cc1,0.69,·,·,·,·
Cc1nc2ccccn2c1C(=O)NN=Cc1ccc([N+](=O)[O-])o1,0.52*,·,·,·,·
O=C(CNc1ccccc1)NN=Cc1ccc([N+](=O)[O-])o1,0.49*,·,·,·,·
C#CCOCCOCCOCCNc1nc(N2CCN(C(=O)C(CCC(=O)O)n3cc(C(N)CO)nn3)CC2)nc(N2CCN(C(=O)C(C(C)CC)n3cc(C(N)Cc4ccc(O)cc4)nn3)CC2)n1 (configuration not stated),0.69,·,·,·,·
COc1cccc(C=NNc2ncnc(Cl)c2N)c1O,0.17*,·,·,·,·
COCCn1c(SCC(=O)NCc2ccc3c(c2)OCO3)nnc1-c1c[nH]c2ccccc12,0.79,1,1,93*,-1
O=C(Nc1ccccc1)C1=CC(c2ccccc2)CC(OCCCCO)O1 (configuration not stated),0.71,·,·,·,·
